These results are taken from PubChem BioAssay AID1259422 (The Scripps Research Institute Molecular Screening Center, 2018).

Screen size: about 640,000 compounds; about 9,300 (1.5%) were called active. No stated cut-off is given here; in the data, active means inhibition above about 32%; inactive means the rest. Only a selection was taken, and actives are over-represented in it overall.

This assay can be described thus: TEAD-YAP interaction inhibition, primary screen, TEAD-YAP interaction inhibitor project, luminescence, HEK-TIYL cells (AID 1259422).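 Further: 0% = median of test compound wells and 100% = reference inhibitor wells.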 The following applies: TEAD-Gal4/YAP UAS-luciferase luminescence, at 9.12 µM, hits give high values.
For orientation: inhibition means the drop in the measured response relative to a control, in per cent. Turning to `CCOc1cc2c(cc1OCC)C(c1cc(OC)ccc1F)NCC2` (stereo not given), the inhibition is 4.41% (inactive).

Turning to `Cc1ccc(-c2nc3cc(C(C)C)ccc3o2)cc1N`, the inhibition is 80.7% (active).

Regarding `CCOc1ccc(C2C(C#N)=C(N)N(c3ccc(F)cc3)C3=C2C(=O)CCC3)cc1` (stereo not given), the inhibition is -0.96% (inactive).

On to `Cc1nc2ccccn2c1CN1CCN(CC(O)COCc2ccc(Cl)cc2)CC1` (stereo not given), for which the inhibition is 22.8% (inactive).

Consider `CCOC(=O)COc1ccc2cc(-c3nc4ccccc4s3)c(=O)oc2c1`, for which the inhibition is -4.53% (inactive).

Regarding `Cn1c(SCC(=O)c2ccc3c(c2)OCO3)nnc1-c1cccs1`, the inhibition is -1.64% (inactive).

Regarding `COc1ccc(CN2CCN(Cc3cccnc3)CC2)cc1OCc1ccccc1`, the inhibition was 8.2% (inactive).

Regarding `CN1CCN(c2ncn(-c3ccc(Nc4nccc(-c5ccc(NS(C)(=O)=O)cc5)n4)cc3)n2)CC1`, the inhibition was -0.18% (inactive).

Turning to `C=CCn1c(C)cc(C(=O)CC#N)c1C`, the inhibition is -18.5% (inactive).

With `CN(c1ccc2nc3ccccc3c(=O)n2n1)C1CCCCC1`, the inhibition was 89.7% (active).

As for `CCN(CC)C(=O)CSc1nc2c(C)c(C)ccc2cc1C#N`, the inhibition was 8.08% (inactive).

In the case of `Cn1c(SCC(=O)c2ccc([N+](=O)[O-])cc2)nnc1C(F)(F)F`, the inhibition is 4.67% (inactive).

Consider `CC(=O)CN1C(=O)c2ccccc2S1(=O)=O`, for which the inhibition is -8.06% (inactive).

On to `COc1ccc(-c2ccc(C(=O)NC3CC3)s2)cn1`, for which the inhibition was 40.7% (active).

With `COC(=O)/C=C1/C(=O)Nc2ccccc21`, the inhibition was 63.4% (active).

For `CCn1c(CNc2c(C)cccc2C)nnc1SCC(N)=O`, the inhibition was -2.12% (inactive).

For the compound `Cc1cc(C)nc(/N=C(\N)Nc2cccc(C(F)(F)F)c2)n1`, the inhibition is 36.7% (active).

In the case of `O=C(Nc1cc(F)cc(F)c1)c1cccs1`, the inhibition is -5.52% (inactive).

Consider `COc1ccccc1N1CCN(Cc2cc(=O)c(OCc3ccc(Cl)cc3)co2)CC1`, for which the inhibition is 6.69% (inactive).

Take `CC1=NN(c2ccccc2)C(=O)C1N=Nc1c(C)n[nH]c1C` (stereo not given): the inhibition was 38.6% (active).

`Cc1nc(C)n(-c2ccc(Nc3cc(-n4ccnn4)ccn3)cc2)n1`: the inhibition was 1.02% (inactive).

`CC(=O)Oc1cccc(N2C(=O)c3ccc(-c4nc5ccccc5o4)cc3C2=O)c1`: the inhibition is -6.42% (inactive).

As to `COc1ccc(OC)c(/C=N/NC(=O)COc2ccc(Br)cc2)c1`, the inhibition is -1.77% (inactive).

In the case of `CCCNC1=C(c2ccc(OC)cc2)C(=O)c2ccccc21`, the inhibition was -14.6% (inactive).

`COC(=O)c1cnc(N(C)C2CCCCC2)c2ccccc12`: the inhibition was 6.67% (inactive).

On to `COc1cccc(-c2cnc3ccc(NCc4ccco4)nn23)c1`, for which the inhibition was 8.66% (inactive).

Take `N#Cc1c(NC(=O)/C=C/c2cccc([N+](=O)[O-])c2)sc2c1CCCC2`: the inhibition was -1.55% (inactive).

Turning to `CCOC(=O)CC(=O)CSc1nc2c(sc(=S)n2-c2ccc(Cl)c(C)c2)c(=O)n1-c1ccccc1OC`, the inhibition is 0.42% (inactive).

Turning to `CS(=O)(=O)c1ccc(C(=O)OCC(=O)c2ccc3c(c2)OCCO3)cc1[N+](=O)[O-]`, the inhibition was 2.27% (inactive).

For the compound `C/C(=N\NC(=O)c1ccccc1I)c1ccc(O)cc1`, the inhibition is -8.63% (inactive).

As to `S=c1[nH]nc(N2CCOCC2)n1Cc1ccccc1`, the inhibition is 2.61% (inactive).

On to `CCOc1ccc(C2=CC(c3cc(OC)c(OC)c(OC)c3)n3ncnc3N2)cc1` (stereo not given), for which the inhibition was 66.9% (active).

On to `Cc1cc2c(N(C)C3CCCCC3)ncnc2s1`, for which the inhibition is -14.3% (inactive).

Consider `N#CC(=C1C(=O)c2ccccc2C1=O)c1nc2ccccc2[nH]1`, for which the inhibition was -10.3% (inactive).

In the case of `CC(=O)Nc1ccc(Nc2ncnc3nc(-c4c(C)noc4C)[nH]c23)cc1`, the inhibition is -7.16% (inactive).

Turning to `CC(C)c1ccc(CN[C@H]2C[C@H]3C(=O)N[C@H]([C@H](C)O)C(=O)N3C2)cc1`, the inhibition was 1.15% (inactive).

Take `O=C(NN1CC(C(=O)OCc2ccc([N+](=O)[O-])cc2)CC1=O)c1ccccc1` (stereo not given): the inhibition was 5.91% (inactive).

Take `Cc1csc2nc(-c3ccc(NC(=O)COc4ccccc4)cc3)cn12`: the inhibition was 78.2% (active).

Take `O=c1oc2ccc(Br)cc2cc1-c1cn2c(n1)sc1ccccc12`: the inhibition was 2.88% (inactive).

For `c1cnc(Nc2nc(Nc3ccc(N4CCOCC4)cc3)c3ncn(-c4ccsc4)c3n2)nc1`, the inhibition is 51.1% (active).

With `O=C(O)C(CCC(=O)N1CCOCC1)N1C(=O)c2ccccc2C1=O` (stereo not given), the inhibition is -9.92% (inactive).

`O=C(O)c1ccc(NS(=O)(=O)c2cccc(C(F)(F)F)c2)cc1`: the inhibition was 0.38% (inactive).

Consider `O=C(CCSc1nc(-c2ccccc2)cs1)N1CCOCC1`, for which the inhibition is -10.1% (inactive).

For the compound `CC(=O)N(C1=C(N2CCN(C)CC2)C(=O)c2ccccc2C1=O)c1cc(C)cc(C)c1`, the inhibition was 53.9% (active).

As for `COC(=O)c1ccccc1Nc1c(-c2ccc(C)c(C)c2)c(=O)c1=O`, the inhibition is 5.02% (inactive).

On to `Cc1cc(Cl)ccc1NC(=O)COc1ccc([N+](=O)[O-])cc1`, for which the inhibition is -9.13% (inactive).

In the case of `Cc1cc(/C=C2/NC(=O)NC2=O)c(C)n1-c1ccc(Cl)cc1`, the inhibition is 4.42% (inactive).

Regarding `Cc1ccc2sc(-c3ccc(NC(=O)C(C)C)cc3)nc2c1`, the inhibition is -16.9% (inactive).

With `CCOc1ccc(CN2CCN(Cc3cc(OC)ccc3O)CC2)cc1`, the inhibition is 3.2% (inactive).

As to `COc1ccc(-c2cn3c4ccccc4n(N)c3n2)cc1`, the inhibition was 90% (active).

For the compound `c1ccc(Cn2cc(-c3cnn4c(NCCc5cccnc5)ccnc34)cn2)cc1`, the inhibition was -23.6% (inactive).

Consider `CC1=NN(c2ccccc2)C(=O)C1Cl` (stereo not given), for which the inhibition was 17% (inactive).

As for `OCCNc1nc(N2CCCC2CO)nc2c1ncn2-c1ccsc1` (stereo not given), the inhibition is 14.6% (inactive).

Take `COc1ccc(CNC(=O)CC(C)C)cc1`: the inhibition is -2.6% (inactive).

Turning to `CN(c1ncnc2c1nc1n2CCCCC1)C1CCCCC1`, the inhibition was -48% (inactive).

As for `Cc1ccc(C(=O)C[n+]2cc(-c3ccccc3)n3c2CCCCC3)cc1`, the inhibition is 38.8% (active).

As to `CCC(Sc1nc(Nc2ccc(F)c(F)c2)c2ccccc2n1)C(=O)Nc1ccc2c(c1)OCO2` (stereo not given), the inhibition is 6.11% (inactive).

In the case of `CCN(CC)c1ccc(NC(=O)c2ccccc2O)cc1`, the inhibition was -31.2% (inactive).

In the case of `O=C(Oc1cc(-c2ccc(Cl)cc2)c2oc(=O)sc2c1)c1ccccc1`, the inhibition was -3.66% (inactive).

Turning to `CC(C)n1cnc2c(NCCOc3ccccc3)nc(-c3ccc(C(=O)NC4CC4)cc3)nc21`, the inhibition was 13.6% (inactive).
